Results on 24 molecules are retold here after PMC10163288.

Only a sample is shown. No count for the full screen is at hand. Unmarked numbers belong to inactive results.

To fix the notation:
B1: il10ra_site1_normal_mot_HHH_b1_04693_000000238_0001_19_36_H_._HHH_b2_06085_af2_0001_0000700026_0000002_0 (protein)
chain: SSSSSDQELYELIRELIELLLEGDEEEIERLEEEIEKLAKELNNRVLLFVARAARRLQEKSSSSS
B2: il10ra_site1_sap_20_mot_HHH_b1_08622_000000192_0001_23_40_H_._HHH_b2_06485_0001_0000100001_0000003_0_0001_af2pred_0001 (protein)
chain: SSSSSEFEEAIKAARESIEHALRLGDDEKVEQALRLLERLARDANDEEAEKFIEEVEELLSSSSS
B3: il10ra_site1_sap_11_mot_HHH_b1_00456_000000263_0001_1_17_H_._HHH_b2_06141_0001_0000200005_0000001_0_0001_af2pred_0001 (protein)
chain: SSSSDIAERLVELALEAARLAAERGDPEAVRRALEQAEHLAKLNNNPELEEEVKELEEELSSSSS
B4: il10ra_site1_sap_15_mot_HHH_b1_00814_af2_000000078_0001_43_57_H_._HHH_b2_00250_af2_0001_0000100010_0000001_0_0001_af2pred_0001 (protein)
chain: SSSSSRSAEEAIRRLLRAAKQLEDEERLKLAIRDALAAAEFLGNEELVEELRKILEELRSSSSSS
B5: il10ra_site1_sap_28_mot_HHH_b2_01776_000000118_0001_38_52_H_._HHH_b1_02755_0001_0000100001_0000001_0_0001_af2pred_0001 (protein)
chain: SSSSDEELLEHLLRALKQVVELGDEERAKLTIKFIKRLAELHNDEEVEKRLRELEELVEELSSSS
B6: il10ra_site1_normal_mot_HHH_b1_02809_af2_000000277_0001_40_57_H_._HHH_b1_00768_af2_0001_0000200008_0000001_0 (protein)
chain: SSSSSSDANETAARLIRAAYRGDEELFEELREELEELIERYGDPRLRLALQFAEALFRELSSSSS
B7: il10ra_site1_sap_22_mot_HHH_b1_00169_000000276_0001_1_18_H_._HHH_b1_00842_0001_0000200007_0000001_0_0001 (protein)
chain: SSSSDEEREELYEILEEVIKLASEGDEEEFEELVREAEELAKELGNWVVRHVLELLRRDLSSSSS
B8: il10ra_site1_normal_mot_HHH_b2_01397_000000078_0001_23_39_H_._HHH_b2_08075_0001_0000300026_0000002_0_af2pred_0001 (protein)
chain: SSSSDERVKLTLRFAEALAKHGDRRAVELLLRAARQLAERDGDEELEELIEEVEERVRELLSSSS
B9: il10ra_site1_normal_mot_HHH_b1_05357_000000034_0001_23_39_H_._HHH_b1_03625_af2_0001_0000700020_0000001_0 (protein)
chain: SSSSSDEKEVTHILIQAYAAANHGNPEEAEELLKEAKEIAEEINNERLKLSIEKVEEILRSSSSS
B10: il10ra_site1_sap_13_mot_HHH_b2_00943_af2_000000149_0001_1_17_H_._HHH_b1_02941_af2_0001_0000200003_0000001_0_0001 (protein)
chain: SSSSDVSREAYELSRRAAELHSEGNPEEARELLEEAEELLREAGDRVILHNVEYVLELLNSSSSS
B11: il10ra_site1_sap_14_mot_HHH_eva_0266_af2_000000000_0001_3_18_H_._HHH_b1_03321_0001_0000100001_0000001_0_0001 (protein)
chain: SSSSYEELKKLIERITRALREGNREEAQELIERVEELAEERNDWSARFVARVLQEALEANSSSSS
B12: il10ra_site1_normal_mot_HHH_b2_00475_000000107_0001_44_57_H_._HHH_b2_03520_0001_0000600038_0000001_0 (protein)
chain: SSSSDEEEVSHLLFRALELLFRGDKEEAEELVEEAKEIAEESNDPELQRYVEIAEHFVKAHSSSS
B13: il10ra_site1_normal_mot_HHH_b2_08186_000000021_0001_43_56_H_._HHH_b1_00125_0001_0000100002_0000001_0 (protein)
chain: SSSSSSDLEEEIEELLEELKQISDPERFAEVARRVLRLIYELGDEELLQELWEILKRLSSSSSSS
B14: il10ra_site1_normal_mot_HHH_b1_05670_000000169_0001_1_19_H_._HHH_b2_02857_0001_0000400035_0000001_1 (protein)
chain: SSSSDEDYRRAKELIELIVELLREGNPEEAKKVLEELRELAEENNNPVLEWSVRLLEEDINSSSS
B15: il10ra_site1_sap_27_mot_HHH_b1_05870_000000031_0001_1_20_H_._HHH_b2_06019_af2_0001_0000100004_0000001_0_0001 (protein)
chain: SSSSSDIEELLREAEELAEEGDPEEAARLLLEALKLIYERQDKELLQELWEVVRRVAEISSSSSS
B16: il10ra_site1_sap_19_mot_HHH_b2_03220_af2_000000223_0001_23_40_H_._HHH_b1_07213_0001_0000100001_0000001_0_0001 (protein)
chain: SSSSDEEQEELLRLLRKLVELLLRGDKEEAERLARELLELAEELNDEKVVHVVEDLEKTVSSSSS
B17: il10ra_site1_sap_24_mot_HHH_b2_00475_000000107_0001_44_57_H_._HHH_b1_04576_0001_0000500027_0000001_0_0001 (protein)
chain: DLLELAFELQRRQGTPPEDVIRALLYLAHAANDPERVELLEEVLKLLEDGDPERAEELLKEASKR
B18: il10ra_site1_sap_20_mot_HHH_b1_07100_000000193_0001_1_18_H_._HHH_b2_05849_0001_0000400035_0000001_0_0001_af2pred_0001 (protein)
chain: SSSSSERLELTIKFIEFLLEQGDPEAAKRLARAAAQIAKKDGDEELLRRIEELLEEAEELLSSSS
B19: il10ra_site1_normal_mot_1cde5897893f3d1588f92be3b001cdf2_0001_af2_000000130_0001_54_65_H_._HHH_b2_05871_0001_0000300015_0000001_1_af2pred_0001 (protein)
chain: SSSSSDEEVEERVEELLERLHHVDPKEAAQLLHEAARLAAELDNPELLELVFEAAEEVISSSSSS
B20: il10ra_site1_sap_30_mot_HHH_b1_02809_af2_000000277_0001_40_57_H_._HHH_b1_05733_0001_0000200016_0000002_0_0001 (protein)
chain: SSSSSEASRRIYELLRRIVELHHEGNPEEARELIEEAKELAEEAGDRVLLWVIEWLERLVNSSSS
B21: il10ra_site1_sap_21_mot_HHH_b1_04771_000000013_0001_40_56_H_._HHH_b1_05247_0001_0000500023_0000001_0_0001 (protein)
chain: SSSSDQEEELVRAAIRLIEQLIKNGNPEAARMILWAAEKLAKEINNPELLEELEELKELLNSSSS
B22: il10ra_site1_normal_mot_a6c796b944619e241e020fd597ddb6da_0001_af2_000000092_0001_15_31_H_._HHH_b2_01778_af2_0001_0000100002_0000002_0_af2pred_0001 (protein)
chain: SSSSSSSEEEQEVHALIFFARISDNEDAAKISLELAKKIAEEINNEELREEIEELEKELSSSSSS
B23: il10ra_site1_normal_mot_HHH_b2_01705_af2_000000069_0001_44_57_H_._HHH_b1_04218_af2_0001_0000400020_0000001_0 (protein)
chain: SSSSSSDSEELLEEAEELLKEIKDPEERTEVYRKFAEELVELGDREAIERLSELFIRASSSSSSS
B24: il10ra_site1_sap_19_mot_HHH_b1_00992_000000182_0001_23_40_H_._HHH_b1_02574_0001_0000200023_0000001_0_0001 (protein)
chain: SSSSDEEEELVRAALRLAEQAYENGDPEAAKRLLWAAEFLAREIGDEELEELVERVEEKISSSSS

In this assay the target is il10ra, Q13651. As to the kind of experiment: yeast display titration.
Sequence of il10ra, Q13651 (Q13651 whole entry): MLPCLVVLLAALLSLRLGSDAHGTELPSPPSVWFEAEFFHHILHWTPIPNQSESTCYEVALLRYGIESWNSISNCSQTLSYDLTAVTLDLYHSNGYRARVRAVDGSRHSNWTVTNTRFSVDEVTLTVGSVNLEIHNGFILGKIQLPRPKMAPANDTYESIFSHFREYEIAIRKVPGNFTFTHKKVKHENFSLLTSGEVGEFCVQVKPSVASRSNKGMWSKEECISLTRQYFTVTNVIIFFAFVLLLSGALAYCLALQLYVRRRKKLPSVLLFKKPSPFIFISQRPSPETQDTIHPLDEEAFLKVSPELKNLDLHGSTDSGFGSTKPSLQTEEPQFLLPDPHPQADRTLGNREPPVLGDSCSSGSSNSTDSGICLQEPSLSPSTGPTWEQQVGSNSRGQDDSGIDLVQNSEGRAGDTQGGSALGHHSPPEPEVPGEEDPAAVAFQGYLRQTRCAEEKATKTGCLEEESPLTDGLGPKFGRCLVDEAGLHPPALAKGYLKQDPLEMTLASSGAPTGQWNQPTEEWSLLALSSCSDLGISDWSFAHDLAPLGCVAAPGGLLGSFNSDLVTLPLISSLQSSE
On to B1, for which the “apparent Kd” value was “no binding seen”.
To B2 belongs “no binding seen”.
Under B3 stands “no binding seen”.
To B4 belongs “no binding seen”; to B5, “no binding seen”.
For the molecule B6, the “apparent Kd” value is “no binding seen”.
To B7 belongs “no binding seen”; to B8, “no binding seen”.
Under B9 stands “no binding seen”.
Under B10 stands “no binding seen”; under B11, “no binding seen”; under B12, “no binding seen”.
As to B13, the “apparent Kd” value is “no binding seen”.
Regarding B14, the “apparent Kd” value is “no binding seen”.
Under B15 stands “no binding seen”; under B16, “no binding seen”; under B17, “no binding seen”.
To B18 belongs “no binding seen”.
In the case of B19, the “apparent Kd” value was “no binding seen”.
With B20, the “apparent Kd” value is “no binding seen”.
Under B21 stands “no binding seen”.
To B22 belongs “no binding seen”; to B23, “no binding seen”.
To B24 belongs “no binding seen”.
